From PubChem BioAssay (NCI)
Compounds without any hit were thinned out: in the full panel of roughly 79,000, 15% have a hit. Unmarked numbers belong to inactive results. The source made the active and inactive calls. No stated cut-off is given here; in the data, active means growth inhibition above about 70%; inactive means the rest.

Tests used:
[1] = NCI Yeast Anticancer Drug Screen. Data for the rad50 strain (AID 155);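 further: 0% = growth of vehicle-only cultures of the same strain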; settings: S. cerevisiae rad50 strain growth inhibition, active compounds read high
Procedure, shortened: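 Readout: growth inhibition relative to vehicle-treated cultures. Compound exposure was carried out in a genetically defined yeast strain deficient in DNA damage repair.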

[2] = NCI Yeast Anticancer Drug Screen. Data for the mec2-1 strain (AID 157); settings: S. cerevisiae mec2-1 strain, active compounds read high
Procedure, shortened: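 Compounds were applied to mec2-1 yeast cells. Their growth was then compared with that of vehicle-treated cultures to give growth inhibition.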

[3] = NCI Yeast Anticancer Drug Screen. Data for the sgs1 mgt1 strain (AID 161);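 further: 0% = growth of cultures given vehicle only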; settings: S. cerevisiae sgs1 mgt1 strain, active compounds read high
Procedure, shortened: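 This yeast growth screen uses a strain with defined DNA-repair lesions; compound-treated growth is compared with vehicle-treated growth.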

[4] = NCI Yeast Anticancer Drug Screen. Data for the cln2 rad14 strain (AID 165);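 further: 0% = growth equal to vehicle treated cultures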; settings: S. cerevisiae cln2 rad14 strain, active compounds read high
Procedure, shortened: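 Strain: cln2 rad14 yeast, altered in cell cycle control and DNA damage repair. Read-out: growth inhibition vs vehicle.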

[5] = NCI Yeast Anticancer Drug Screen. Data for the bub3 strain (AID 167); settings: S. cerevisiae bub3 mutant strain, active compounds read high
Procedure, shortened: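 Readout: yeast growth inhibition, expressed relative to vehicle-only wells. The test organism is a mutant strain from a panel with lesions in DNA repair or checkpoint genes.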

[6] = NCI Yeast Anticancer Drug Screen. Data for the mlh1 rad18 strain (AID 175); settings: S. cerevisiae mlh1 rad18 strain growth inhibition, active compounds read high
Procedure, shortened: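 A repair-deficient yeast strain is exposed to test compound, and growth is scored relative to vehicle-treated controls.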

[7] = at 5.0 µM (retest, dose inferred, filed as 0.5)
[8] = at 50.0 µM (retest, dose inferred, filed as 5.0)

Compound | growth inhibition [1, 7] | growth inhibition [1, 8] | growth inhibition ([1]; at 50.0 µM) | growth inhibition [2, 7] | growth inhibition [2, 8] | growth inhibition ([2]; at 50.0 µM) | growth inhibition [3, 7] | growth inhibition [3, 8] | growth inhibition ([3]; at 50.0 µM) | growth inhibition [4, 7] | growth inhibition [4, 8] | growth inhibition ([4]; at 50.0 µM) | growth inhibition [5, 7] | growth inhibition [5, 8] | growth inhibition ([5]; at 50.0 µM) | growth inhibition [6, 7] | growth inhibition [6, 8] | growth inhibition ([6]; at 50.0 µM)
O=[N+]([O-])c1ccc2c(c1)N([O-])C1(CCCCC1)[N+]2=O | 25% | 99% (active) | 89% (active) | 24% | 99% (active) | 92.9% (active) | 23% | 97% (active) | 91.2% (active) | 22% | 98% (active) | 88% (active) | 10% | 98% (active) | 91.1% (active) | 37% | 99% (active) | 88.4% (active)
Clc1ccc(N2CCN(CCCN3CCN(c4ccc(Cl)cc4)CC3)CC2)cc1 | -2% | 29% | 67.9% | -6% | 35% | 18.5% | -14% | 74% (active) | 81.2% (active) | -3% | 30% | 6.25% | -3% | 24% | 24.9% | 4% | 42% | 31.8%
O=C1C=CC(=C(c2ccccc2)c2ccc(O)cc2)C=C1 | -5% | 75% (active) | 31.3% | -8% | 72% (active) | 80.3% (active) | -5% | -27% | 65.3% | -7% | 76% (active) | 27.6% | -8% | 92% (active) | 92.2% (active) | 2% | 86% (active) | 81% (active)
O=P(O)(O)Oc1c(O)c2ccccc2c2ccccc12 | 14% | 73% (active) | 91.4% (active) | 22% | 95% (active) | 94.8% (active) | 17% | 85% (active) | 97.5% (active) | 5% | 97% (active) | 97% (active) | 25% | 92% (active) | 99.6% (active) | 17% | 94% (active) | 99.3% (active)
COC1CCC(/C(C#N)=C/c2ccco2)CC1 (centres undefined) | 17% | 22% | 61.7% | -5% | 13% | 57.3% | -5% | 26% | 78.2% (active) | 22% | 29% | -0.15% | 38% | 58% | 79.6% (active) | 8% | 49% | 57.1%
CCCCCCCCCCNC(=O)C[n+]1cccc(C(=O)Nc2ccccc2)c1 | 4% | 99% (active) | 99.7% (active) | 10% | 100% (active) | 99.8% (active) | -13% | 100% (active) | 99.9% (active) | 3% | 99% (active) | 99.2% (active) | -1% | 99% (active) | 99.6% (active) | 28% | 100% (active) | 99.8% (active)
CCCCOS(=O)(=O)c1ccc(C)cc1 | -7% | 15% | 9.1% | -4% | -22% | -82.3% | -8% | 7% | -9.45% | 1% | -15% | 25.1% | -16% | -39% | -23.5% | -6% | -4% | -3.55%
Oc1cccc(/C=C/c2ccncc2)c1 | 0% | 28% | 75.1% (active) | -4% | 13% | 37.6% | -3% | 25% | 65.5% | -6% | 15% | 25.9% | -6% | 22% | 63.8% | -1% | 12% | 65.5%
CC(C)c1cc2c(cc1O)C[C@@]1(O)CCCC(C)(C)C1CC2 (some centres undefined) | 8% | 97% (active) | 90.6% (active) | 3% | 97% (active) | 92.3% (active) | 3% | 92% (active) | 91.2% (active) | -16% | 96% (active) | 90% (active) | 7% | 96% (active) | 91.2% (active) | 10% | 95% (active) | 90.2% (active)
CCC(C)c1ccc(O)c(C(C)c2ccccc2)c1 (centres undefined) | 44% | 70% (active) | 89.6% (active) | 41% | 68% | 92.2% (active) | 19% | 97% (active) | 92.9% (active) | 49% | 101% (active) | 90.3% (active) | 15% | 100% (active) | 91% (active) | 40% | 61% | 90.5% (active)
CCOCCOc1ccc(OCCOCC)cc1 | -8% | -13% | -1.9% | -8% | -13% | -1.7% | -66% | -9% | -7% | -4% | -10% | 37.3% | -8% | -4% | -2.95% | 13% | -15% | 0.4%
CC(=O)N(C(C)=O)C1=C2c3ccccc3N(S(=O)(=O)c3ccccc3)C2n2c(=O)n(-c3ccccc3)c(=O)n2C1 (centres undefined) | 11% | 64% | 69.9% | -5% | 46% | 46.8% | -1% | 66% | 75.7% (active) | -26% | 61% | 63.7% | 0% | 56% | 58.6% | -10% | 35% | 55.7%
C/C(CCn1[nH]c(=O)ccc1=O)=N\Nc1ccc([N+](=O)[O-])cc1[N+](=O)[O-] | 44% | 97% (active) | 67.3% | 20% | 98% (active) | -0.6% | 27% | 98% (active) | 19.6% | 23% | 81% (active) | 24.4% | 32% | 98% (active) | 25.9% | 45% | 98% (active) | 73.2% (active)
C/C(=N\NC(=S)Nc1ccc(S(N)(=O)=O)cc1)c1ccccn1 | 33% | 64% | 63.5% | 25% | 65% | 42.8% | 34% | 84% (active) | 28.9% | 20% | 67% | 24.5% | 41% | 84% (active) | 37.6% | 39% | 70% (active) | 64%
CC(=O)Nc1ccc(S(=O)(=O)/N=C2\C=CC(=O)c3ccccc32)cc1 | 2% | 27% | 63.9% | 4% | 24% | 54.6% | 1% | 7% | 79.9% (active) | -9% | -6% | -43.4% | 5% | 14% | 71.7% (active) | 5% | 16% | 80% (active)
ClC(Cl)(Cl)/C=C/c1cnc2ccccc2n1 | 2% | 99% (active) | 15.6% | 1% | 99% (active) | 5.95% | 1% | 99% (active) | 49.3% | -3% | 99% (active) | -2% | -3% | 99% (active) | 85.7% (active) | 3% | 99% (active) | 30.2%
CCCCCCCN(CCCCCCC)CC(=O)NC(=O)c1ccccc1 | 29% | 99% (active) | 99.4% (active) | 21% | 98% (active) | 97.2% (active) | 23% | 99% (active) | 99.5% (active) | 33% | 99% (active) | 96.8% (active) | 43% | 99% (active) | 99.3% (active) | 26% | 99% (active) | 99.3% (active)
[Cl][Sn]([O][Sn]([Cl])([c]1ccccc1)[CH]1CCCCC1)([c]1ccccc1)[CH]1CCCCC1 (centres undefined) | 6% | 97% (active) | 88% (active) | 7% | 99% (active) | 90.3% (active) | 12% | 99% (active) | 90.8% (active) | -11% | 98% (active) | 90.1% (active) | 2% | 99% (active) | 89.6% (active) | 5% | 97% (active) | 92% (active)
